From ChEMBL document CHEMBL1961873, “Compounds: GSK PKIS; Assays: Nanosyn kinase panel” (2012)

Key:
[1] = target: Calcium/calmodulin-dependent protein kinase type II subunit alpha (Homo sapiens) (UniProt Q9UQM7); conditions: at 1 µM;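 also: reported value is a mean percent inhibition of CAMK2A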
[2] = target: Calcium/calmodulin-dependent protein kinase type II subunit delta (Homo sapiens) (UniProt Q13557); conditions: at 0.1 µM
[3] = target: Calcium/calmodulin-dependent protein kinase type II subunit delta (Homo sapiens) (UniProt Q13557); conditions: at 1 µM
[4] = target: T1, Calcium/calmodulin-dependent protein kinase type IV (Homo sapiens) (UniProt Q16566); conditions: at 0.1 µM
T1 sequence (whole entry): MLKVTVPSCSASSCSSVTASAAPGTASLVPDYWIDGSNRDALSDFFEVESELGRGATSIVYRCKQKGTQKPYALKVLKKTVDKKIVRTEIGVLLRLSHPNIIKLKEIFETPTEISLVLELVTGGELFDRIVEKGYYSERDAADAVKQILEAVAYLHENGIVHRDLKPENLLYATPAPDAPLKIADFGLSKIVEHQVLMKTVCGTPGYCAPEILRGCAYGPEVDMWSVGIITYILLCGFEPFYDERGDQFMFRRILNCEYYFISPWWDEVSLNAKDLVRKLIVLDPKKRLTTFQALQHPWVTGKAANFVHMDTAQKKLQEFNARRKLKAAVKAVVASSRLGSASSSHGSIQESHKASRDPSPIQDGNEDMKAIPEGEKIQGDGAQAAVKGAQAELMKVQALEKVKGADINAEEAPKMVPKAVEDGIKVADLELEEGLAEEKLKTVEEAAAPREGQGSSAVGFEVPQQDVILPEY

[5] = target: T1, Calcium/calmodulin-dependent protein kinase type IV (Homo sapiens); conditions: at 1 µM
[6] = target: T2, Serine/threonine-protein kinase Chk1 (Homo sapiens) (UniProt O14757); conditions: at 0.1 µM
T2 sequence (whole entry): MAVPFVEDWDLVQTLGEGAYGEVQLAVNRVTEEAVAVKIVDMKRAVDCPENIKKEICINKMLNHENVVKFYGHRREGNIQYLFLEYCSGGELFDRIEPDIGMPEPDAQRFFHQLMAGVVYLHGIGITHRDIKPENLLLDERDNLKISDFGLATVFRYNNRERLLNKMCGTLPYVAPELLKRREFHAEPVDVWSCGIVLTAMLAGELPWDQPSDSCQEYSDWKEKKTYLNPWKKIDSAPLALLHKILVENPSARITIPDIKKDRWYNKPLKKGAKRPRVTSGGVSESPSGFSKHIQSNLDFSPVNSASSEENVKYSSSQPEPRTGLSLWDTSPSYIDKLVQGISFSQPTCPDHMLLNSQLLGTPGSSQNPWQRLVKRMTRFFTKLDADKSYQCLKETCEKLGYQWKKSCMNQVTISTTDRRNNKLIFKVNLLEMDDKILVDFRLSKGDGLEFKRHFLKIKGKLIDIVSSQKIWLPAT

[7] = target: T2, Serine/threonine-protein kinase Chk1 (Homo sapiens); conditions: at 1 µM
[8] = target: Serine/threonine-protein kinase Chk2 (Homo sapiens) (UniProt O96017); conditions: at 0.1 µM
[9] = target: Serine/threonine-protein kinase Chk2 (Homo sapiens) (UniProt O96017); conditions: at 1 µM
[10] = target: Death-associated protein kinase 1 (Homo sapiens) (UniProt P53355); conditions: at 0.1 µM;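 also: reported figure is the mean inhibition of DAPK1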
Death-associated protein kinase 1 (Homo sapiens), sequence (P53355 whole entry, looked up): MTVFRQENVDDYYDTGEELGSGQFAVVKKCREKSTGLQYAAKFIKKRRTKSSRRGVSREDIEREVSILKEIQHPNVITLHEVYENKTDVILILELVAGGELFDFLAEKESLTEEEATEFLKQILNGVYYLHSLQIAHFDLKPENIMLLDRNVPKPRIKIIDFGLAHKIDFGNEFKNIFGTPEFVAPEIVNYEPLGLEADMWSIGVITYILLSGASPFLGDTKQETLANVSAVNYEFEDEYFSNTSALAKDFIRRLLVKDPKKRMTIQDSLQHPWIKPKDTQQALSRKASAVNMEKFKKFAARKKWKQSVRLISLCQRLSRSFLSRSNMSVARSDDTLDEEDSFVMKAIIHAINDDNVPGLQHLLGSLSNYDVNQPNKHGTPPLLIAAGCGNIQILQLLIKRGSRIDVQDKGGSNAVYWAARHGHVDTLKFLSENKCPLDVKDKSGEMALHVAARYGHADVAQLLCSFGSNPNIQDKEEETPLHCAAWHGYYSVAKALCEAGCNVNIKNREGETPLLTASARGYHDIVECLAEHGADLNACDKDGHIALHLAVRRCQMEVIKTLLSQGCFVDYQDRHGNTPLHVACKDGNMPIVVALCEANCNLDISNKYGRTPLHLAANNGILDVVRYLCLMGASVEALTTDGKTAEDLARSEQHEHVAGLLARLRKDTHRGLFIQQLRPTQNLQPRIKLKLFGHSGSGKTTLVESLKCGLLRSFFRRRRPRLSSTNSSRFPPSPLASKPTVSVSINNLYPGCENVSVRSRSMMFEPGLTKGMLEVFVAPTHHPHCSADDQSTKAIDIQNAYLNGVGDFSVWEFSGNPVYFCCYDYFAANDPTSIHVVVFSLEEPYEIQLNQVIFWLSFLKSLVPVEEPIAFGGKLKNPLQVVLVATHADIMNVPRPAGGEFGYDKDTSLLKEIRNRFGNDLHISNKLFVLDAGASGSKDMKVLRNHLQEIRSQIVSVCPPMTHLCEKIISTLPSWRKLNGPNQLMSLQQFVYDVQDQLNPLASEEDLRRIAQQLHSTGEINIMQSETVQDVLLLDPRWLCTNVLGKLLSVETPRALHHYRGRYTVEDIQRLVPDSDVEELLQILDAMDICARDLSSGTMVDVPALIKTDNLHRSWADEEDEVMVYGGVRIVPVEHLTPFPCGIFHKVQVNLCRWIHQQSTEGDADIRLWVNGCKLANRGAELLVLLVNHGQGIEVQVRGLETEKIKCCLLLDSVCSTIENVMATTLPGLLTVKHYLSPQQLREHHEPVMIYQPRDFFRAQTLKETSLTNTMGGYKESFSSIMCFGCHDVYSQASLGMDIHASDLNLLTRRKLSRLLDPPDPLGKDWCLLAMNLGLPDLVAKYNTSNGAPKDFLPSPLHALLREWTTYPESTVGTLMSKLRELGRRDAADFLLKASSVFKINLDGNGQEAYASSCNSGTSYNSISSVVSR

Serine/threonine-protein kinase Chk2 (Homo sapiens), sequence (O96017 whole entry): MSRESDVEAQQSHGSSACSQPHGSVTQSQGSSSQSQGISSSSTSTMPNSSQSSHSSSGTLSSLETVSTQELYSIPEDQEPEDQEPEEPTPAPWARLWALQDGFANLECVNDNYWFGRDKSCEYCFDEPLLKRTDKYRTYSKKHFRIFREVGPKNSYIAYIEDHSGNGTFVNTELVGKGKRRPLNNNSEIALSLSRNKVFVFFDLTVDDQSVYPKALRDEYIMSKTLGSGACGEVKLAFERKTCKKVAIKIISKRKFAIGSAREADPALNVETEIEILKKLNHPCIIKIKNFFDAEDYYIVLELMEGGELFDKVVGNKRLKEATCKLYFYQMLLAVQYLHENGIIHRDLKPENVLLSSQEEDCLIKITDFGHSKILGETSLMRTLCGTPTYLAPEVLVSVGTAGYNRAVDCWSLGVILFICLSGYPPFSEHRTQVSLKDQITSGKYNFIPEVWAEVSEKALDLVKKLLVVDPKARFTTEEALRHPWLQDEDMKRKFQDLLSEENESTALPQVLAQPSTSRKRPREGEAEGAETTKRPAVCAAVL
Calcium/calmodulin-dependent protein kinase type II subunit delta (Homo sapiens), sequence (Q13557 whole entry): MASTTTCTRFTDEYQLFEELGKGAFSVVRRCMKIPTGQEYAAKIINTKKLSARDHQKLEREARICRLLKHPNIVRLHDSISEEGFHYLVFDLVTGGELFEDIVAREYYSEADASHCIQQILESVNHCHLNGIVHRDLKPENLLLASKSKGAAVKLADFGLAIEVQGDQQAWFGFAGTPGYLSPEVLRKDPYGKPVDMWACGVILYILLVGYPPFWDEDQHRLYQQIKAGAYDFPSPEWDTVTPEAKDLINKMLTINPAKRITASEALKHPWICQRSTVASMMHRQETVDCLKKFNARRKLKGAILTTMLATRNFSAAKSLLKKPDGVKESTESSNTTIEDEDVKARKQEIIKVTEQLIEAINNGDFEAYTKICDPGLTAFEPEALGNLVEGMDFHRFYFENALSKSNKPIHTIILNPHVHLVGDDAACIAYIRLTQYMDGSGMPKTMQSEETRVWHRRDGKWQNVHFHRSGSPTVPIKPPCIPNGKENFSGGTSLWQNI
Calcium/calmodulin-dependent protein kinase type II subunit alpha (Homo sapiens), sequence (Q9UQM7 whole entry): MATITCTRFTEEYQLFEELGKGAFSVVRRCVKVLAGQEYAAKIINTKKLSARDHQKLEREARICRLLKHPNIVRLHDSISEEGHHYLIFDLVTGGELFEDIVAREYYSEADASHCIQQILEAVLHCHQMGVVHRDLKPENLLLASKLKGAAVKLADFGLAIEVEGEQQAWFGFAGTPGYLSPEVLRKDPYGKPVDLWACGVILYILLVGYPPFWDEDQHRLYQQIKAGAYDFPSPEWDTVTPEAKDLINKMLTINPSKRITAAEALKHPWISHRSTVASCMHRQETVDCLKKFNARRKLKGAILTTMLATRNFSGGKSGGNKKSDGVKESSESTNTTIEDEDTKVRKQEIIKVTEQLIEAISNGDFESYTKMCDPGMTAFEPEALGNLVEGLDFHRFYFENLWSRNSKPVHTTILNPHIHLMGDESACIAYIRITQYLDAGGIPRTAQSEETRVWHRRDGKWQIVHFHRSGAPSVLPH

Row | SMILES | inhibition [1] [%] | inhibition [2] [%] | inhibition [3] [%] | inhibition [4] [%] | inhibition [5] [%] | inhibition [6] [%] | inhibition [7] [%] | inhibition [8] [%] | inhibition [9] [%] | inhibition [10] [%]
1 | COC(=O)Nc1nc2cc(Oc3ccc(NC(=O)Nc4cccc(Br)c4)cc3)ccc2[nH]1 | 2.07 | 1.97 | 3.53 | 1.41 | 2.33 | 2.14 | 2.72 | 1.92 | 2.2 | 2.43
2 | CN(C)C(=O)O[C@H]1CN[C@H](C#Cc2cc3ncnc(Nc4ccc(OCc5cccc(F)c5)c(Cl)c4)c3s2)C1 | 1.77 | 2.42 | 2.41 | 1.15 | 0.23 | 0.86 | 2.73 | 1.56 | 3.31 | 1.79
3 | CN1CCN(C(=O)c2ccc(NC(=O)Nc3ccc(N(C)c4ccnc(Nc5ccc(CS(C)(=O)=O)cc5)n4)cc3)cc2)CC1 | 3.13 | 1.38 | 3.39 | 1.22 | 1.48 | 1.47 | 2.64 | 5.54 | 39.4 | 2.86
4 | COc1ccc(-c2nn3ncccc3c2-c2ccnc(Nc3cccc(C(F)(F)F)c3)n2)cc1 | -0.66 | 1.66 | 0.95 | 1.07 | -0.19 | 1.85 | -3.09 | 2.01 | 1.61 | 4.24
5 | COc1cc(/C=N/Nc2ncnc3c2cnn3C(C)C)ccc1O | 0.99 | 0.75 | 3.93 | 0.62 | -1.97 | 3.18 | 4.84 | 0.04 | 1.88 | 1.63
6 | COC(=O)c1cncc(/C=C/c2c(C)cc(O)cc2C)c1 | 3.06 | 1.37 | 3 | -2.74 | -4.13 | 3.13 | 3.49 | 2.38 | 4.27 | 4.88
7 | Cc1ccc(Nc2ccnc(Nc3cccc(C(N)=O)c3)n2)cc1O | 3.19 | 2.94 | 5.54 | -0.64 | -0.14 | 1 | 2.08 | 2.56 | 12.8 | 1.62
8 | CN(C)C(=O)O[C@@H]1CN[C@@H](C#Cc2cc3ncnc(Nc4ccc(OCc5cccc(F)c5)c(Cl)c4)c3s2)C1 | 1.65 | 1.47 | 2.72 | 0.93 | 0.99 | -0.23 | 0.16 | 0.47 | 1.66 | 0.93
9 | N#Cc1c(NC(=O)c2ccccc2F)sc2c1CCCC2 | -0.29 | -2.56 | 1.91 | 0.87 | 1.11 | -0.69 | -3.66 | -0.83 | -2.63 | -1.42
10 | Nc1nccc(C#Cc2cncnc2Nc2ccc(OCc3cccc(F)c3)c(Cl)c2)n1 | 5.08 | 8.4 | 8.79 | -0.4 | 0.61 | 1.22 | 7.61 | 2.66 | 5.77 | 3.9
11 | COC(=O)c1ccc2c(c1)C(=Cc1cc(Br)c(O)c(Br)c1)C(=O)N2 | 5.83 | 3.29 | 9.61 | -0.49 | 4.64 | 9.68 | 14.6 | 8.72 | 20.6 | 9.92
12 | Cc1ccc2c(-c3ccnc(Nc4ccc5c(c4)OCCO5)n3)c(-c3ccc(C(F)(F)F)cc3)nn2n1 | -1.51 | 0.22 | -0.06 | 2.15 | 0.11 | 1.74 | 0.1 | -0.69 | -0.6 | 2.74
13 | NC(=O)c1cccc(Nc2nccc(Nc3cccc(F)c3)n2)c1 | 0.53 | 0.45 | 2.08 | 1.09 | 1.02 | 0.04 | 1.52 | -0.9 | 2.39 | 0.65
14 | Cc1ccc(C(=O)NC2CC2)cc1-c1ccc2[nH]ncc2c1 | -2.98 | -2.96 | 1.9 | -2.05 | -2.16 | -1.76 | -4.22 | -4.46 | -3.82 | -2.57
15 | FC(F)(F)c1ccc(-c2nn3ncccc3c2-c2ccnc(Nc3ccc4c(c3)OCCO4)n2)cc1 | -2.19 | -3.32 | -2.99 | -4.88 | -4.43 | 0.08 | 1.68 | 3.99 | 5.26 | 1.54
16 | COc1cccc(-n2ncc3c(N/N=C/c4ccc(S(C)(=O)=O)cc4)ncnc32)c1 | 1.01 | 1.8 | 4.11 | 2.57 | 0.23 | 0.1 | -1.03 | -0.14 | 0.05 | -1.65
17 | NS(=O)(=O)c1ccc(NC=C2C(=O)Nc3ccc4ncsc4c32)cc1 | 13.7 | 7.83 | 30.6 | 0.83 | 6.33 | 14.5 | 48 | 7.15 | 33.2 | 4.96
